Experimental data taken from PubChem BioAssay (Tox21).
Results filed as inconclusive are left out. Entries that show only a call come without a potency. Activity calls are given as the source filed them. Calls come from the whole dose curve; as a rule, active = well fitted cell-killing curve with a large enough effect in the repeat runs; inconclusive = weak or mixed curves, or effect the other way; inactive = flat fitted curve, though single readings scatter.

assay: qHTS RealTime-Glo MT Cell Viability Assay in HEK293 cells - 8 hour (AID 1224887); details: RealTime-Glo luminescence; series mostly up to 76.8 µM; note: nearly all actives have a fitted effect of over 50% in size
Source text: U.S. Tox21 Program National Center for Advancing Translational Sciences [NCATS] NIH Chemical Genomics Center [NCGC] U.S. Environmental Protection Agency [EPA] National Institutes of Environmental Health Sciences [NIEHS] National Toxicology Program [NTP] U.S. Food and Drug Administration [FDA] Tox21 Assay Overview: Measure of cell viability is critical in the cell-base assay. Analysis of cell viability is necessary for the characterization of cell responses to cytotoxic drugs and environmental stress. A RealTime-Glo MT Cell Viability Assay to monitor cell viability in real time of continues cell culture during 40 hours of compound treatment was used to screen Tox21 10K library compounds in Hek293 cells. The RealTime-Glo MT Cell Viability Assay is a nonlytic, homogeneous, bioluminescent method to measure cell viability in real time using a simple, plate-based method. The assay involves adding NanoLuc luciferase and a cell-permeant prosubstrate to cells in culture. Viable cells reduce the proprietary prosubstrate to generate a substrate for NanoLuc luciferase. This substrate diffuses from cells into the surrounding culture medium, where it is rapidly used by the NanoLuc Enzyme to produce a luminescent signal. The signal correlates with the number of viable cells, making the assay well suited for cytotoxicity studies.
Tox21 Assay Protocol Summary: The mixture of Hek293 cell suspension and reagents were dispensed at 600cells/6 ul/well in 1536-well tissue culture treated black solid bottom plates using a Multidrop dispenser. After the assay plates were incubated at a 37 C/5% CO2 incubator for 5 hours, 23 nL of compounds dissolved in DMSO, positive and negative controls was transferred to the assay plate by a pintool work station. The plates were incubated at 37 C for 40 hours. The luminescence intensity were measured at 0h, 8h, 16h, 24h, 32h and 40h time points using ViewLux plate reader during compound treatment.
Potency is the fitted concentration of half-maximal effect.

Row | Compound | Potency
1 | NC(=O)C(Cl)(Cl)Cl | inactive
2 | COC1=CC(=O)O[C@@H](CCc2ccccc2)C1 | inactive
3 | CCCCC(O)(Cn1cncn1)c1ccc(Cl)cc1Cl (stereo not given) | 43.6 µM (active)
4 | CCN(C)N=O | inactive
5 | Cl/C=C\C[N+]12CN3CN(CN(C3)C1)C2 | inactive
6 | O=C(C(Cl)(Cl)Cl)C(Cl)(Cl)Cl | inactive
7 | CN(N=O)c1ccc([N+](=O)[O-])cc1 | inactive
8 | CCCN(CCC)c1c([N+](=O)[O-])cc(S(C)(=O)=O)cc1[N+](=O)[O-] | 13.8 µM (active)
9 | CCCCCCCCCCOC(=O)c1ccccc1C(=O)OCCCCCCCCCC | inactive
10 | CCc1ccc(C(=O)NN(C(=O)c2cc(C)cc(C)c2)C(C)(C)C)cc1 | inactive
11 | O=C(O)C(F)(F)C(F)(F)C(F)(F)C(F)(F)C(F)(F)C(F)(F)C(F)(F)C(F)(F)C(F)(F)F | inactive
12 | BrCCCCBr | inactive
13 | C=CC(=O)OCCCCO | inactive
14 | O=C(O)CC(Cl)C(=O)O (stereo not given) | inactive
15 | C=CC(=O)OC | inactive
16 | Cl/C=C\Cl | inactive
17 | O=C(NC(=O)c1c(F)cccc1F)Nc1ccc(OC(F)(F)C(F)OC(F)(F)F)c(Cl)c1 (stereo not given) | inactive
18 | C[N+](C)(C)CCCl | inactive
19 | CC(C)(OO)c1ccccc1 | inactive
20 | C=CC(=O)NCNC(=O)C=C | inactive

Row | Compound | Potency
21 | CCO[C@H]1O[C@@H]2OC3(C)CC[C@H]4[C@H](C)CC[C@@H]([C@H]1C)[C@@]24OO3 | inactive
22 | O=[N+]([O-])c1cc(C(F)(F)F)cc([N+](=O)[O-])c1Cl | 43.8 µM (active)
23 | COC(=O)c1cncn1C(C)c1ccccc1 (stereo not given) | inactive
24 | O=C(O)c1ccccc1C(=O)Nc1cccc2ccccc12 | inactive
25 | CCCCN(N=O)C(=N)N[N+](=O)[O-] | inactive
26 | O=Cc1ccc(Cl)cc1Cl | inactive
27 | COC(N)=O | inactive
28 | CC/C(=N\OC/C=C/Cl)C1=C(O)CC(C2CCOCC2)CC1=O (stereo not given) | inactive
29 | COP(=O)(OC)O/C(=C/Cl)c1cc(Cl)c(Cl)cc1Cl | inactive
30 | CCCC(=O)Cl | inactive
31 | Brc1ccccc1 | inactive
32 | O=C(N[C@H](c1ccccc1)[C@@H]1CN2CCC1CC2)c1c(Cl)ccc(C(F)(F)F)c1Cl | inactive
33 | O=C1c2ccccc2C(=O)C1C(=O)C(c1ccccc1)c1ccccc1 | inactive
34 | Cc1ccc(N)cc1C | inactive
35 | ClC=C(Cl)Cl | inactive
36 | COc1c(C(C)(C)C)cc([N+](=O)[O-])c(C)c1[N+](=O)[O-] | inactive
37 | CCOP(=S)(Oc1ccc([N+](=O)[O-])cc1)c1ccccc1 (stereo not given) | inactive
38 | C=CCOC(C)=O | inactive
39 | CN(C)c1ccc(N(C)C)cc1 | 34.8 µM (active)
40 | C[C@H]1CNCCc2ccc(Cl)cc21 | inactive
